The list is not random: actives were taken first. Their share in the collection is about 3.2%.
TMEM16A act: activates or potentiates the mouse TMEM16A chloride channel; Q8BHY3; HEK293 TMEM16A/YFP-H148Q/I152L, iodide quench fluorescence; hits give low values; B-score at 10 µM; 0.3% of 340,000 active; AID 623877;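 active means fluorescence-ratio B-score plate-corrected deviation score at least 3 library SD below zero, with starting fluorescence score within 5 deviations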;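 further: channel opened by trigger with iodide after compound preincubation; score built on the fluorescence ratio of max minus min over baseline; more negative score means more quench and so TMEM16A activation or potentiation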
HDAC3 inh: blocks human histone deacetylase 3; 0.15% of 320,000 active; inhibition, % at 8.3 µM; O15379; recombinant HDAC3, fluorogenic peptide/trypsin coupled, fluorescence; in the data active means inhibition above about 26%, passing the limit was not always enough; inconclusive means no clear call, values can overlap the other calls
CHT PAM: allosterically activates the human high affinity choline transporter; Q9GZV3; 0.49% of 310,000 active; AID 488977; CHT-expressing cells, membrane potential dye, choline EC20; hits give high values; LV-AA mutant CHT in HEK293 cells; B-score at 10 µM;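 active means initial fluorescence not abnormally high and integrated response B-score, plate-corrected, over 3 SD above library mean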
Target sequence (Q9GZV3 whole entry, looked up): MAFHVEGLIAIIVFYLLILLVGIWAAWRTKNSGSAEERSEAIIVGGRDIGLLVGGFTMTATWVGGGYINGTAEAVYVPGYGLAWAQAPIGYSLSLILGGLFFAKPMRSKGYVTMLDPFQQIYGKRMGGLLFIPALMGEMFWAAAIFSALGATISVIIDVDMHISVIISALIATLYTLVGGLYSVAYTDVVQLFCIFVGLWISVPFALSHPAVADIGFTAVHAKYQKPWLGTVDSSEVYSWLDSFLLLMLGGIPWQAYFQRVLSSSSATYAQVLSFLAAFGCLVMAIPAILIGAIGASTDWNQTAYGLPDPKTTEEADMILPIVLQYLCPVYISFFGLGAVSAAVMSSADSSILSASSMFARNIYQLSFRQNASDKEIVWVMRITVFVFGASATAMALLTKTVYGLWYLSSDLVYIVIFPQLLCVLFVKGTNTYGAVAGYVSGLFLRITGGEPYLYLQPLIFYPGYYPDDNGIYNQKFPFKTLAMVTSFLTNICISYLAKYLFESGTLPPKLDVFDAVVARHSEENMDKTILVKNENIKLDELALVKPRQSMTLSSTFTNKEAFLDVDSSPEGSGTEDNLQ
PHOSPHO1 inh: PHOSPHO1 (human) inhibition; Q8TCT1; recombinant PHOSPHO1, absorbance phosphatase assay; inhibition, % at 13.3 µM; 1.1% of 290,000 active; in the data active means inhibition above about 60%
TMEM16A inh: blocks the mouse calcium-activated chloride channel TMEM16A; normalized B-score (activity score, 25-100; higher = stronger inhibition) at 10 µM; 1.2% of 310,000 active; HEK293 TMEM16A/YFP iodide influx fluorescence, ionomycin; AID 588511;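 active means ratio plate-corrected score three or more library SD toward inhibition, starting fluorescence score within five deviations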;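 further: score derived from kinetic fluorescence span divided by baseline fluorescence per well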
CHT inh: inhibits the human high affinity choline transporter | CHT-expressing cells, membrane potential dye, choline response; hits give low values | Q9GZV3 | B-score at 10 µM | 0.86% of 310,000 active | AID 488975;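 active means B-score over 3 SD under the library average, and starting fluorescence ratio not unusually high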;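 further: choline stimulus applied at its EC90 after an EC20 pre-addition; B-score computed on integrated fluorescence ratio after choline addition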
Each line names hits and unclear results; the compound was inactive in the other large screens.

CCOC(=O)/C(=C\c1cccnc1)C(=O)c1cc(C(C)=O)c(Nc2ccccc2)s1	TMEM16A act -11, TMEM16A inh 25
CC(=O)N1c2ccc(N=Cc3cc(Br)cc(Br)c3O)cc2CC1C (stereo not drawn)	CHT inh -5.34 (no result: TMEM16A act)
Cc1occc1C(=O)NNC(=S)Nc1cccc([N+](=O)[O-])c1	PHOSPHO1 inh 88
COc1cccc(NC(=O)Cc2nnc(SCC(=O)NC3CCCCC3)n2C)c1	none
Cc1ccc(NC(=O)/C(C#N)=C(\N)C(Cl)(Cl)Cl)nc1	TMEM16A act -11 (no result: HDAC3 inh)
CCOc1ccc(Nc2ccc([N+](=O)[O-])c3nonc23)cc1	TMEM16A inh 100 (no result: PHOSPHO1 inh)
CCOc1cc(/C=C(\C#N)C(=O)Nc2cccc(C(=O)O)c2)cc(Br)c1OC(=O)c1ccc(OC)cc1	TMEM16A inh 100
CCOc1ccc(NC(=O)Cn2nnc(-c3ccccc3F)n2)cc1	none
CNc1ccccc1C(C)(C)c1cc(C)[nH]n1	none
COc1ccc(NC(=S)NCCc2ccc(F)cc2)c(OC)c1	none
C/C(=N\NC(=O)CC(C)C)c1ccc(Cl)c(Cl)c1	none
COc1ccc(C(=O)NC2=Nc3ccccc3N=C(C)C2c2ccccc2)cc1 (stereo not drawn)	HDAC3 inh 76.6
Cc1ccc(NC(=O)c2nc3nccc(C)n3n2)cc1S(=O)(=O)N1CCCCC1	none (no result: CHT PAM, PHOSPHO1 inh, TMEM16A inh, CHT inh)
CCOC(=O)c1ccccc1NS(=O)(=O)c1cnn(CC)c1C	none (no result: PHOSPHO1 inh)
Cc1csc(SCC(=O)c2c(N)n(CC(C)C)c(=O)n(C)c2=O)n1	none
CCn1c(CSc2nc3ccccc3s2)n[nH]c1=S	PHOSPHO1 inh 95.8
Cc1ccc(-c2nnc(SCc3nc4ccccc4[nH]3)n2Cc2ccco2)cc1	PHOSPHO1 inh 94
Cc1ccc(-c2csc3nnc(SCC(=O)N4CCN(Cc5ccccc5)CC4)n23)cc1	PHOSPHO1 inh 74
C=CCNC(=S)N1CCN(c2ncc3c(=O)c(C(=O)O)cn(CC)c3n2)CC1	none
COc1ccc(OC)c(NS(=O)(=O)c2ccc(Cl)nc2)c1	none
Clc1ccc(NNc2ccnc3cc(Cl)ccc23)cc1	none
Cc1c(N2C(=O)/C(=C3\C(=O)N(CC(=O)O)c4ccccc43)SC2=S)c(=O)n(-c2ccccc2)n1C	none
CCCn1c(SCC(=O)NC(C)(C)C)nnc1-c1ccco1	none
N#CC(C#N)=NNc1ccc([N+](=O)[O-])cc1	TMEM16A inh 100
CCOC(=O)Cn1nnc(-c2ccccc2)n1	none
COc1ccccc1NC(=S)NCc1ccco1	PHOSPHO1 inh 62
Cc1ccc(C)c(N2CCN(C(=O)CCn3c(=S)[nH]c4cc5c(cc4c3=O)OCO5)CC2)c1	PHOSPHO1 inh 70
CCC(=O)NC(Nc1cccc(C)n1)(C(F)(F)F)C(F)(F)F	none
O=c1cc(N2CCN(Cc3ccccc3)CC2)[nH]c(=O)n1-c1cccc(C(F)(F)F)c1	none
C=CCn1c(CSc2nc3ccccc3s2)n[nH]c1=S	PHOSPHO1 inh 105.9
Clc1ccc(-c2cc(C3CCNCC3)[nH]n2)cc1	none
C[C@H](NC(=O)C1CCN(S(=O)(=O)c2ccccc2)CC1)C(=O)NCc1cccc(C(F)(F)F)c1	none
O=C(CCSc1nc(-c2ccco2)cc(C(F)(F)F)n1)NCc1ccccn1	TMEM16A act -15
CCCc1nc(NCC2CCCO2)c2nnn(Cc3ccccc3)c2n1 (stereo not drawn)	TMEM16A act -4.9
O=C(N/N=C/c1c[nH]c2ccccc12)C1CC(=O)N(c2ccccc2)C1 (stereo not drawn)	PHOSPHO1 inh 73
N#C/C(=C\C1CC=CCC1)c1nc2ccccc2[nH]1 (stereo not drawn)	none
S=C(NNc1ccnc2cc(Cl)ccc12)Nc1ccccc1Cl	TMEM16A inh 25
O=[N+]([O-])c1cc(C(F)(F)F)ccc1NCCNC(=S)Nc1ccc(Cl)cc1	HDAC3 inh inconclusive, TMEM16A inh 100
CN(C)C1=NC[C@H](Cc2ccccc2)N1CC1CCC(C(C)(C)C)CC1 (stereo partly drawn)	CHT PAM 15

High-throughput results as filed in PubChem.
